The campaign covered roughly 330,000 compounds. About 10,000 (3%) were called active. The full list was thinned out, with actives kept by preference. A number with no mark means an inactive call.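 The calls were made as follows: active = inhibition of at least 50% at 8 µM in the primary screen; inactive = the rest.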
target: Protein Mdm4 (Homo sapiens) + E3 ubiquitin-protein ligase Mdm2 (Homo sapiens) (UniProt O15151+Q00987); assay: inhibitors of human Mdm2-MdmX association, primary screen, cell-based, luminescence, split luciferase, SaOS-2, uHTS (AID 485346); settings: SaOS-2 split-luciferase Mdm2/MdmX complementation, at 8 µM, stronger effect = higher value
Sequence (O15151 whole entry, looked up): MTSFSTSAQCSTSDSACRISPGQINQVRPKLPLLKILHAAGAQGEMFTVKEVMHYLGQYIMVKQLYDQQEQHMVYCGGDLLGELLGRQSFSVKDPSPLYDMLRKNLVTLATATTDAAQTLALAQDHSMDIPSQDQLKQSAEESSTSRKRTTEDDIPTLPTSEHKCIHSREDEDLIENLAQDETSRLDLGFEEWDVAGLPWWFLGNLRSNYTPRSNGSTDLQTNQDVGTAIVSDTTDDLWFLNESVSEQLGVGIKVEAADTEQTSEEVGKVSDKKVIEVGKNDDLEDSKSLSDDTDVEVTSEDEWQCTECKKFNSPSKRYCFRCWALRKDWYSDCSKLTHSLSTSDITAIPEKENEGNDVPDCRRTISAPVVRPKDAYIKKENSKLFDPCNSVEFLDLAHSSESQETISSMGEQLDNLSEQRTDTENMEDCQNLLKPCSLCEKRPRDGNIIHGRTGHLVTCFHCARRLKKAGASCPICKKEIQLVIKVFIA
Sequence (Q00987 whole entry, looked up): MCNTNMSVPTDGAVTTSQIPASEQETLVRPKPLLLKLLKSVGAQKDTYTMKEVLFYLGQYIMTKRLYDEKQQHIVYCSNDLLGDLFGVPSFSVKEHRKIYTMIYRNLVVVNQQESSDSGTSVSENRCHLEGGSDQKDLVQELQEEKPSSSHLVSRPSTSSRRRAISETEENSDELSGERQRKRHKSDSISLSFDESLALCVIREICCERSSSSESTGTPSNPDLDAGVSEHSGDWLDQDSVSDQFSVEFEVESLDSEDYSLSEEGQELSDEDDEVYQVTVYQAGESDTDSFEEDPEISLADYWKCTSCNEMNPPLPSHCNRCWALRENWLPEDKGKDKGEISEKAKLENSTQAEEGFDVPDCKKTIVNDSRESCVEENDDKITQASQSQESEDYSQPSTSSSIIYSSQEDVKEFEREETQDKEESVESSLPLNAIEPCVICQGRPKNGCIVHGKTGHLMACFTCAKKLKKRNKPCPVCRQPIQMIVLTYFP

SMILES	inhibition
C/C(=N\NC(=O)c1ccc(C)cc1)C1C(=O)c2ccccc2C1=O	1.09%
O=C(Nc1cccc(-c2cscn2)c1)C1CCN(Cc2ccsc2)CC1	12.7%
COC(=O)[C@@]1(C)[C@H]2C(=O)N(Cc3ccccc3)C(=O)[C@H]2[C@H]2CN=C(SCC3CC3)N21	16.2%
COC1=CCC2([N+](=O)[O-])CN(CC(=O)O)CC1([N+](=O)[O-])C2 (stereo unspecified)	4.95%
COc1ccccc1NC(=O)C1CCN(C(=O)c2ccc(C(C)(C)C)cc2)CC1	28.8%
CCCCn1c(N)c(N(CC)C(=O)/C=C/c2ccco2)c(=O)[nH]c1=O	15.3%
COc1ccc2nc(/N=C(\N)NC(=O)Nc3ccccc3)nc(C)c2c1	29%
COc1ccc(CNC(=O)COC(=O)c2sccc2C)cc1OC	14.3%
O=C1NC[C@@H](c2ccccc2)OC(=O)[C@H](Cc2ccc(F)cc2)CC/C=C/C[C@H]1CC(=O)N(CCO)Cc1ccccc1	59.7% (active)
COc1ccc(CNC(=O)COC(=O)c2c(C)nn(-c3ccccc3)c2C)cc1OC	-1.13%
CC1(C)Cc2c(sc3nc(SCC(=O)NCc4ccccc4)n(-c4ccccc4)c(=O)c23)CS1	-3.67%
CC(C)n1cnc2c(NCc3ccccc3)cc(N[C@@H](CO)Cc3ccccc3)cc21	93.5% (active)
COC(=O)[C@@H]1C[C@@]2(O)[C@H](O)[C@H](O)[C@H](O)C[C@H]2N1Cc1ccc(C)s1	7.36%
CC(C)c1cc(C(=O)N/N=C/C(Br)=C/c2ccccc2)n[nH]1	66.1% (active)
Cc1nnc(SCCCCSc2nnc(C)c(=O)[nH]2)[nH]c1=O	-27.7%
COc1cccc(NC(=O)COC(=O)c2ccc3ccccc3n2)c1	-8.32%
CC[C@]1(C(=O)OC)[C@H]2C(=O)N(Cc3ccccc3)C(=O)[C@H]2[C@H]2CN=C(SCc3ccc(Cl)cc3)N21	99.6% (active)
CCOC(=O)C(C)N(c1ccccc1Cl)S(C)(=O)=O (stereo unspecified)	19%
COC(=O)C1C(=O)NCC1c1ccc(C)cc1 (stereo unspecified)	13%

SMILES	inhibition
O=C(CCNC(=O)c1ccccc1)NN=Cc1ccc(Br)o1	5.26%
CC1CCCC(NC(=O)c2cc(-c3ccncc3)nc3ccccc23)C1C (stereo unspecified)	-4.9%
COC(=O)c1ccc(Oc2nc(NC(C)C)nc(SC)n2)cc1	22.5%
Cc1ccc(C)c(N2CCN(C(=O)CCCn3c(=O)c4cccn4c4cccnc43)CC2)c1	1.5%
C=C(C)c1cccc(C(C)(C)NC(=O)NCCN(CC)CC)c1	14.6%
Nc1cccc(-c2cc(-c3ccccc3)nc(-c3cccc(N)c3)n2)c1	65% (active)
OCC1(Cc2ccccc2C(F)(F)F)CCN(Cc2cccc3cnccc23)CC1	-16.9%
Cc1ccoc1C(=O)Nc1cccc(Oc2ccccc2)c1	-66.5%
O=C(Nc1ccccc1Cl)/C(Cl)=C(\Cl)S(=O)c1ccccc1 (stereo unspecified)	93.6% (active)
CC(=O)Nc1ccc(NS(=O)(=O)c2ccc3c(c2)NC(=O)CC(=O)N3)cc1	9.58%
CNC[C@H](CC1CCCCC1)NC[C@H](NCCC1CCCC1)[C@H](C)O	99.7% (active)
O=C(CN1CCCCC1)NC(=O)Nc1ccccc1F	12.7%
Cc1c(NS(=O)(=O)c2cc(C(=O)NCCc3ccc(F)cc3)cc(Cl)c2Cl)c(=O)n(-c2ccccc2)n1C	1.11%
Oc1c(Cl)cc(Cl)c(Cl)c1Cc1c(O)c(Cl)cc(Cl)c1Cl	95% (active)
Cc1ccccc1CNC(=O)CCC(=O)N1Cc2ccccc2Oc2ncccc21	18.7%
C=CCn1c(C)cc(C2=NNC(=NCC)SC2)c1C	97.3% (active)
CCc1ccc(OCC(O)CN2CCN(CCO)CC2)cc1 (stereo unspecified)	19.2%
COc1cccc(/C=N/Nc2cc(C)nc(-c3ccccc3O)n2)c1O	93.4% (active)
CC(C)c1ccc(NC(=O)C2CCCN(S(=O)(=O)c3cccnc3)C2)cc1 (stereo unspecified)	20.9%

SMILES	inhibition
N#Cc1ccc(C2=CC(=O)C[C@H](c3ccc(Cl)cc3)C2)cc1	-22.1%
CC(C)[C@@H](C(=O)O)N(Cc1cccc(CN([C@H](C(=O)O)C(C)C)S(C)(=O)=O)c1)S(C)(=O)=O	9.86%
COc1ccc(CC(=O)Nc2ccc(C(=O)NC(C)(C)C)cc2)cc1	-11.9%
CC(C)(Oc1ccc(C2CC2(Cl)Cl)cc1)C(=O)O (stereo unspecified)	26.9%
Cc1ccc(CSc2nc3[nH]ncc3c(=O)[nH]2)cc1	-38.4%
CCc1ccccc1NC(=O)[C@@H]1CCC(=O)N1C1OC(=O)c2c1ccc(OC)c2OC (stereo partly specified)	18.1%
Cc1cc(C)n(CCNCc2c(C(=O)N3C[C@@H](C)O[C@@H](C)C3)nc3ccc(Cl)cn23)n1	6.66%
Cc1cc(NC(=O)CSc2ncc(C(F)(F)F)cc2Cl)no1	6.3%
CCN([C@H](CO)C(C)C)S(=O)(=O)c1ccccc1Br	33.9%
CCC12CN3CC(CC)(CN(C1)C31C(=O)N(C)c3ccc(C)cc31)C2=O (stereo unspecified)	5.2%
Cc1ccc(C(C(=O)NCC2CCCO2)N(C(=O)c2snc(C(N)=O)c2N)c2ccc(C(C)C)cc2)o1 (stereo unspecified)	-3.18%
Cc1cc(C)c(C#N)c(SCC(=O)Nc2ccccc2)n1	-38.3%
Cc1nonc1OCCn1nnnc1N	6.95%
C[C@]12c3[nH]c4ccc(Cl)cc4c3CCN1C(=O)[C@@H](CC(=O)NCCCn1ccnc1)C[C@@H]2C(=O)N1CCOCC1	4.12%
c1ccc(-c2nccc(-c3ccc(-n4cnc5ccccc54)cc3)n2)nc1	28.4%
Cc1nc(SCC(=O)Nc2cc(C)on2)c2c(C)c(C)sc2n1	79.8% (active)
COC(c1ccccc1)c1nnc(CCC(=O)N2CCN(CCOc3ccccc3)CC2)o1 (stereo unspecified)	-18.9%
O=C(N[C@@H](Cc1c[nH]c2ccccc12)C(=O)O)OCC1c2ccccc2-c2ccccc21	-20.2%
